“And” between values parts separate entries of the source, which are not always exact repeats. Equal entries are not always repeated. A number with no mark means an inactive call. Inconclusive results are not listed. Where a call stands in place of a potency, no number is given. The source made the active and inactive calls. Unless noted, calls follow the shape of the dose curve; as a rule, active = well fitted curve in the direction sought with a large enough effect in the repeat runs; inconclusive = weak or mixed curves; inactive = no such curve, though single readings can be large; an effect the other way counts as inactive or inconclusive.
Tests used:
[1] = qHTS assay to identify small molecule antagonists of the sonic hedgehog signaling (Shh) pathway (AID 1259369; calls by dose curve; also: nearly all actives have a fitted effect of over 45% in size; also: potency is read from the fitted curve at half-maximal effect)
Summary of the method: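 NIH/3T3-derived 3T3Gli1-Luc cells with stably integrated Gli1-Luc reporter were preincubated 4hr at 37 C, then given compounds in DMSO plus Shh conditioned medium and incubated 24hr. Firefly luciferase luminescence read after 30min reagent at room temperature.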

[2] = qHTS assay to identify small molecule agonists of the androgen receptor (AR) signaling pathway in the presence of an antagonist - cell viability counter screen (AID 1259379); also: nearly all actives have a fitted effect of over 25% in size; also: potency is read from the fitted curve at half-maximal effect
Summary of the method: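 MDA-kb2 human breast carcinoma cells (stable MMTV-luciferase, AR/GR responsive) were seeded 3,000 cells/well, pre-incubated 5 hr at 37C without CO2, then given 3.0uM nilutamide and compounds at 15 concentrations for 16 hr. Viability was read by CellTiter-Fluor fluorescence.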

[3] = qHTS assay to identify small molecule agonists of the estrogen receptor beta (ER-beta) signaling pathway - cell viability counter screen (AID 1259380); also: nearly all actives have a fitted effect of over 30% in size; also: potency is read from the fitted curve at half-maximal effect
Summary of the method: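 ER-beta-UAS-bla HEK293T cells in medium with 2% charcoal-stripped FBS were preincubated 6 hr at 37C, dosed with compound in DMSO for 16 hr, then after the bla read, CellTiter-Glo was added for 30 min at room temperature; luminescence recorded.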

[4] = qHTS assay to identify small molecule antagonists of the estrogen receptor beta (ER-beta) signaling pathway - cell viability counter screen (AID 1259382); also: nearly all actives have a fitted effect of over 55% in size; also: potency is read from the fitted curve at half-maximal effect
Summary of the method: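 ER-beta-UAS-bla HEK293T cells (2,000/well, 2% charcoal-stripped FBS) were pre-incubated 6 hr at 37C, then given compound plus 1nM final 17-beta-estradiol for 16 hr. Viability was read in the same wells by CellTiter-Glo luminescence after 30 min at room temperature.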

[5] = molecular target: Estrogen receptor (Homo sapiens) (UniProt P03372); assay: qHTS assay to identify small molecule agonists of the estrogen receptor alpha (ER-alpha) signaling pathway in the presence of an antagonist (AID 1259383; calls by dose curve; also: nearly all actives have a fitted effect of over 15% in size; also: potency is read from the fitted curve at half-maximal effect; as to activation: top concentration of the series differs between compounds)
Summary of the method: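 VM7Luc4E2 cells (endogenous full-length ER-alpha, 4×ERE-luciferase) were precultured 5 days in phenol red-free medium with 10% charcoal-stripped FBS, given 10.0nM ICI-182,780 (final), then treated with compounds at 15 concentrations for 22hr at 37C; luminescence read with ONE-Glo.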

[6] = qHTS assay to identify small molecule agonists of the estrogen receptor alpha (ER-alpha) signaling pathway in the presence of an antagonist - cell viability counter screen (AID 1259386);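 also: series mostly up to about 92 µM; cells exposed to compounds for 22 h at 37 °C before the viability read; nearly all actives have a fitted effect of over 30% in size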
Summary of the method: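 VM7Luc4E2 cells (endogenous full-length ER-alpha, 4×ERE-luciferase) were held 5 days in phenol red-free medium with 10% charcoal-stripped FBS, plated, then given 10.0nM ICI-182,780 and compounds at 15 concentrations for 22hr at 37C; viability read by CellTiter-Fluor fluorescence.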

[7] = molecular target: Progesterone receptor (Homo sapiens) (UniProt P06401); assay: qHTS assay to identify small molecule agonists of the progesterone receptor (PR) signaling pathway (AID 1346784; calls by dose curve; also: nearly all actives have a fitted effect of over 30% in size)
Summary of the method: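 The screen uses PR-UAS-bla HEK 293T cells in charcoal-stripped serum (2%). Compounds are applied for 16 hr at 37C after a 6 hr pre-incubation, and reporter activity is detected with a FRET beta-lactamase substrate after 2 hr at room temperature.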

[8] = molecular target: Progesterone receptor (Homo sapiens) (UniProt P06401); assay: qHTS assay to identify small molecule antagonists of the progesterone receptor (PR) signaling pathway (AID 1346795; active = well fitted inhibition curve with a large enough effect in the signal ratio in the repeat runs, not every such curve was filed as active; the % refers to the signal ratio; also: potency is read from the fitted curve at half-maximal effect)
Summary of the method: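 After 6 hr plating at 37C in 2% stripped-serum medium, PR-UAS-bla HEK293T cells got compounds, then 1 nM R5020. Sixteen hours later, LiveBLAzer substrate was applied for 2 hr at room temperature and fluorescence was recorded.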

[9] = qHTS assay to identify small molecule antagonists of the progesterone receptor (PR) signaling pathway - cell viability counter screen (AID 1346798); also: nearly all actives have a fitted effect of over 50% in size; also: potency is read from the fitted curve at half-maximal effect
Summary of the method: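 Viability was determined by ATP-based luminescence (CellTiter-Glo) in PR-UAS-bla HEK293T cells cultured in 2% charcoal-stripped serum and incubated 16 hr with compounds under R5020 stimulation.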

[10] = qHTS assay to identify small molecule agonists of the progesterone receptor (PR) signaling pathway - cell viability counter screen (AID 1346799; calls by dose curve; also: nearly all actives have a fitted effect of over 45% in size; also: potency is read from the fitted curve at half-maximal effect)
Summary of the method: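 Viability was scored by ATP luminescence (CellTiter-Glo, 30 min, room temperature) in the same wells used for the reporter readout, after 16 hr compound exposure of PR-UAS-bla HEK293T cells.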

[11] = qHTS assay to identify small molecule antagonists of the TGF-beta/Smad signaling pathway - cell viability counter screen (AID 1346824); also: nearly all actives have a fitted effect of over 50% in size
Summary of the method: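 SBE-bla HEK 293T cells were plated overnight at 37 C, then given compounds in DMSO plus TGF-beta1 (added as 0.25 ng/mL solution) for 5 hr. After the bla read, CellTiter-Glo was added to the same wells and luminescence read after 30 min at room temperature.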

[12] = qHTS assay to identify small molecule agonists of the TGF-beta/Smad signaling pathway - cell viability counter screen (AID 1346829); also: top concentration of the series differs between compounds; nearly all actives have a fitted effect of over 45% in size
Summary of the method: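 In parallel with the Smad reporter read, viability of HEK 293T cells stably carrying SBE-bla is quantified by ATP luminescence following 5 hr compound treatment.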

[13] = qHTS assay to identify small molecule agonists of the TGF-beta/Smad signaling pathway (AID 1346859; active = well fitted activation curve with a large enough effect in the signal ratio in the repeat runs, not every such curve was filed as active; the % refers to the signal ratio; also: series mostly up to about 77 µM)
Summary of the method: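 Dual-wavelength fluorescence (460/530 nm emission) quantified beta-lactamase expression under the Smad binding element in HEK 293T cells following 5 hr compound treatment at 37 C.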

[14] = molecular target: Thyrotropin-releasing hormone receptor (Homo sapiens) (UniProt P34981); assay: qHTS assay to identify small molecule antagonists of the thyrotropin-releasing hormone receptor (TRHR) signaling pathway (AID 1346877; active = well fitted inhibition curve with a large enough effect in the repeat runs, not every such curve was filed as active; also: series mostly up to about 51 µM)
Summary of the method: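 TRHR-expressing HEK293 cells were seeded, cultured 18 h at 37 °C, then loaded with calcium dye for 2 h. Compounds were pre-incubated 5 min at room temperature before 1 nM TRH (final) was added, and kinetic fluorescence was recorded for 3 min.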

[15] = molecular target: Thyrotropin-releasing hormone receptor (Homo sapiens) (UniProt P34981); assay: qHTS assay to identify small molecule agonists of the thyrotropin-releasing hormone receptor (TRHR) signaling pathway (AID 1346891; calls by dose curve; also: series mostly up to about 58 µM)
Summary of the method: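 Kinetic fluorescence (3 min, 1 s intervals) reported intracellular calcium after compound transfer onto TRHR-Hek293 cells pre-loaded with dye for 2 h at 37 °C.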

[16] = qHTS assay to identify small molecule agonists or antagonists of the thyroid stimulating hormone receptor (TSHR) signaling pathway - wild type cell line counter screen (AID 1259384; calls by dose curve)
Summary of the method: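 Wild-type HEK293 cells were plated 18 h at 37 C/5% CO2, pin-dosed with compound plus Ro20-1724 medium, held 30 min at room temperature, then given cAMP-d2 and anti-cAMP-cryptate; fluorescence was read after 1 h. Fifteen concentrations, triplicate.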

[17] = molecular target: Thyrotropin receptor (Homo sapiens) (UniProt P16473); assay: qHTS assay to identify small molecule antagonists of the thyroid stimulating hormone receptor (TSHR) signaling pathway (AID 1259385; calls by dose curve; also: nearly all actives have a fitted effect of over 20% in size)
Summary of the method: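 TSHR-HEK293 cells were plated and held 18 h at 37C/5% CO2, then given compound plus Ro20-1724 and stimulated with TSH at 1.5 ng/mL final. After 30 min at room temperature, cAMP was detected with cAMP-d2/anti-cAMP-cryptate (1 h) by fluorescence.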

[18] = molecular target: Androgen receptor (Homo sapiens) (UniProt P10275); assay: qHTS assay to identify small molecule agonists of the androgen receptor (AR) signaling pathway in the presence of an antagonist (AID 1259381; calls by dose curve; also: nearly all actives have a fitted effect of over 15% in size)
Summary of the method: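 MDA-kb2 human breast carcinoma cells carrying an MMTV-luciferase reporter (AR- and GR-responsive) were treated with compounds at 15 concentrations plus 3.0uM final nilutamide for 16hr at 37C without CO2; luminescence was read after ONE-Glo addition.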

Chain of Thyrotropin-releasing hormone receptor (Homo sapiens) (P34981 whole entry, looked up): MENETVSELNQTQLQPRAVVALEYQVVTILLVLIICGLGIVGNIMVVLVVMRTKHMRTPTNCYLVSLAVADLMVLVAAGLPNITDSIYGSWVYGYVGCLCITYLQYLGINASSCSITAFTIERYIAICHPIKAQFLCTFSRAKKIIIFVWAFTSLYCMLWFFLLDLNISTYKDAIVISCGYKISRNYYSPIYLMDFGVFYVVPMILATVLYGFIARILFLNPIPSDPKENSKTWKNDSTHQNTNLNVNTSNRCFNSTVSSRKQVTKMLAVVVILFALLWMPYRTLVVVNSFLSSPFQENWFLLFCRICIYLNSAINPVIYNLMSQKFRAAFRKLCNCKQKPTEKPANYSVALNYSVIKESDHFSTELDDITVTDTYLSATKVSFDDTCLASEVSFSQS
Chain of Progesterone receptor (Homo sapiens) (P06401 whole entry, looked up): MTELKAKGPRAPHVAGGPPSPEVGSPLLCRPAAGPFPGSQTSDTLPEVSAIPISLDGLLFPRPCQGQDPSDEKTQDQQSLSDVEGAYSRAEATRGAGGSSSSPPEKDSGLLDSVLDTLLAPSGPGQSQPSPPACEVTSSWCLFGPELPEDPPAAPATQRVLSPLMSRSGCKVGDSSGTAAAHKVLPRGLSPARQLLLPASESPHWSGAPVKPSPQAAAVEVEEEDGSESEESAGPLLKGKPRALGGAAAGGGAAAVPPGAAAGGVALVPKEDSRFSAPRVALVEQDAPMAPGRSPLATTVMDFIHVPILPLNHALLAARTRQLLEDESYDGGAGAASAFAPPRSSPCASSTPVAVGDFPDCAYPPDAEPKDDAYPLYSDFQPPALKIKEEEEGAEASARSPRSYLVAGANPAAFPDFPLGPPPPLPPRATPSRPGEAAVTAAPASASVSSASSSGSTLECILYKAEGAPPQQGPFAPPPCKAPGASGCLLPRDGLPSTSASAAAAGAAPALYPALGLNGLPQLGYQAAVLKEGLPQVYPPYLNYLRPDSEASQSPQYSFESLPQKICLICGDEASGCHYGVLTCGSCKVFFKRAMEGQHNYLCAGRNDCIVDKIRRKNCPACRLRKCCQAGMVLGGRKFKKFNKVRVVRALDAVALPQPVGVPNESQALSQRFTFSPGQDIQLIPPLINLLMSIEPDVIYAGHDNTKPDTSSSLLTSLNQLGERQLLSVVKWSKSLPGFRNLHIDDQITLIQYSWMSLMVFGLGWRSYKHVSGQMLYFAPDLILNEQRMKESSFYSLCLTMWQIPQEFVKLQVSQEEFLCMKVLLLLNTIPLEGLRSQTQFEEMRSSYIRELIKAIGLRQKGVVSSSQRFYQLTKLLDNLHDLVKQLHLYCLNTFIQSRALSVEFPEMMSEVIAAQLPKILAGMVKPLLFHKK
Chain of Estrogen receptor (Homo sapiens) (P03372 whole entry, looked up): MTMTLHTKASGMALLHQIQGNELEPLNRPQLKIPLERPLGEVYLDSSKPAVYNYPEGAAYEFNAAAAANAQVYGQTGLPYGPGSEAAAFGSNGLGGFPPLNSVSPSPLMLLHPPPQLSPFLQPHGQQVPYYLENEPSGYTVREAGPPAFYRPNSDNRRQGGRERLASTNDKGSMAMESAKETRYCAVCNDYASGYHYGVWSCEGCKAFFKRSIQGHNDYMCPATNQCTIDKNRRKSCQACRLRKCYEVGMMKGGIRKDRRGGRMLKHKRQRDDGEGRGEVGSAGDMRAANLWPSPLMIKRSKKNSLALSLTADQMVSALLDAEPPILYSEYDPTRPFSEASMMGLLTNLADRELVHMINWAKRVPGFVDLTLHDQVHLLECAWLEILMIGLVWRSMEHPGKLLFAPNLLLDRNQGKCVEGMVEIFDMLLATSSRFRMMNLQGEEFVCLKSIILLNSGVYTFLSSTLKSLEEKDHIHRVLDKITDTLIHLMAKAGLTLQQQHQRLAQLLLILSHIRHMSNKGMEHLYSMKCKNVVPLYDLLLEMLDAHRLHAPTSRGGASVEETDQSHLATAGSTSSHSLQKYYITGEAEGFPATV
Chain of Thyrotropin receptor (Homo sapiens) (P16473 whole entry, looked up): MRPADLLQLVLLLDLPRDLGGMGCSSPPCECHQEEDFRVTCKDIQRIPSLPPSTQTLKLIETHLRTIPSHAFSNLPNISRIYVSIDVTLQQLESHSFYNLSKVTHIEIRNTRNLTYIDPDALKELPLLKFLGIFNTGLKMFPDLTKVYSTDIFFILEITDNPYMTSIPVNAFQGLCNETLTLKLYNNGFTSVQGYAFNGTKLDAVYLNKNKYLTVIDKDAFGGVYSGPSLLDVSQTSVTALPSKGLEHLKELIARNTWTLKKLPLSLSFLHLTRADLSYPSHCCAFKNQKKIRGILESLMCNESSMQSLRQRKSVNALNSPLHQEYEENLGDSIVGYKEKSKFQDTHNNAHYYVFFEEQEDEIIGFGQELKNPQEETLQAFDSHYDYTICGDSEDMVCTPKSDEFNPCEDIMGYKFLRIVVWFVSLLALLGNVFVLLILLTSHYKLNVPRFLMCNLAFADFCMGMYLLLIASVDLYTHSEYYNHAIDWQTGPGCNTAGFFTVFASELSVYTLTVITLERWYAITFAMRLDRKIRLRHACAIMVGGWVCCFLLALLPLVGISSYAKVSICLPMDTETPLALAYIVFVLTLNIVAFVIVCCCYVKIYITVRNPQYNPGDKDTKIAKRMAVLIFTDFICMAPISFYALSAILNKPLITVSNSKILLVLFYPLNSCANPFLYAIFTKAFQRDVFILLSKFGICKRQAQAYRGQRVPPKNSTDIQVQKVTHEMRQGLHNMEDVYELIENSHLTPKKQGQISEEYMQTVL
Chain of Androgen receptor (Homo sapiens) (P10275 whole entry, looked up): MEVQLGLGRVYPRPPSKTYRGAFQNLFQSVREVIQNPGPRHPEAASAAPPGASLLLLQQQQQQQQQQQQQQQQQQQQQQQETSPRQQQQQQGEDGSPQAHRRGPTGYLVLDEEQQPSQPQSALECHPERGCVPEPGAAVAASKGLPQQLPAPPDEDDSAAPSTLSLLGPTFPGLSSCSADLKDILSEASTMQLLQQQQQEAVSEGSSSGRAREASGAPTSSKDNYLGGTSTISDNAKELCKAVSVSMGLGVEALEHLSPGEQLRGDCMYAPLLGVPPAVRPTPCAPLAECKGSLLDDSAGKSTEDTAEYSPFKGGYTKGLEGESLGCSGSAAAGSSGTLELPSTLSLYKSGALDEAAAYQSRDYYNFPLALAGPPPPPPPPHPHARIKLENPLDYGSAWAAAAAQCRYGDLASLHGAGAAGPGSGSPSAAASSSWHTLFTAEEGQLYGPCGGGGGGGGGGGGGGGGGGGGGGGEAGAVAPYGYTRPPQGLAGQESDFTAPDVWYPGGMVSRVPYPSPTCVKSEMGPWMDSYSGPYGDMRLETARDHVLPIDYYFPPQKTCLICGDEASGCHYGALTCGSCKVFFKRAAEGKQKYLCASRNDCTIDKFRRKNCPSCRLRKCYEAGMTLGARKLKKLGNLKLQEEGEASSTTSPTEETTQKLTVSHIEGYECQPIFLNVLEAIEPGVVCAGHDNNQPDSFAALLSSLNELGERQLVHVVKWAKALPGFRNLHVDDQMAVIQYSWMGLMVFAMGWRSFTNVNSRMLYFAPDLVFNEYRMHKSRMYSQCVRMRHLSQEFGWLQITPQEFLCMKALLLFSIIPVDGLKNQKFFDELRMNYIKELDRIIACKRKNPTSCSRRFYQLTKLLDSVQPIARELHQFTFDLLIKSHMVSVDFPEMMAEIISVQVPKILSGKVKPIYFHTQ

SMILES | Potency [1] | Potency [2] | Potency [3] | Potency [4] | Potency [5] | Potency [6] | outcome [7] | Potency [8] | Potency [9] | Potency [10] | Potency [11] | Potency [12] | outcome [13] | outcome [14] | Potency [15] | Potency [16] | Potency [17] | Potency [18]
C1=Cc2ccccc2C1 | inactive | inactive | inactive | inactive | inactive | inactive | inactive | inactive | inactive | inactive | inactive | inactive | inactive | inactive | inactive |  |  | 
O=C(CC(=O)c1ccccc1)c1ccccc1 | inactive | inactive | inactive |  |  | inactive |  | 65.7 µM (active) |  | inactive | inactive | inactive | inactive |  |  | inactive | inactive | 
CCC(C)N(C)C(=O)c1cc2ccccc2c(-c2ccccc2Cl)n1 (stereo not drawn) | inactive | inactive |  | inactive | inactive | inactive | inactive |  | inactive | inactive | inactive | inactive | inactive | inactive | inactive | inactive | inactive | inactive
COCCO | inactive | inactive | inactive | inactive | inactive | inactive |  | inactive |  | inactive | inactive | inactive | inactive | inactive | inactive |  |  | 
C=CC[N+]1([C@H]2C[C@H]3[C@@H]4CC[C@H]5C[C@H](OC(C)=O)[C@@H](N6CCCCC6)C[C@]5(C)[C@H]4CC[C@]3(C)[C@H]2OC(=O)CC)CCCCC1 | inactive | inactive | inactive | inactive | inactive | inactive | inactive | inactive | inactive | inactive | inactive | inactive | inactive | inactive | inactive | inactive | inactive | 
CC(C(=O)O)c1ccc(-c2ccccc2)c(F)c1 (stereo not drawn) | inactive | inactive | inactive | inactive | inactive | inactive |  |  |  |  | inactive | inactive |  |  |  |  |  | 
CCCCCOC(=O)c1ccc(O)cc1 | 39 µM (active) | inactive | 55.1 µM (active) |  | 31 µM (active) |  |  | 27.6 µM (active) |  |  | inactive | inactive | inactive |  |  | inactive | inactive | 
CCN(CC)CCOc1ccc2c(c1)C(=O)c1cc(OCCN(CC)CC)ccc1-2 | inactive | 13.3 µM (active) | 18.8 µM (active) | 18.8 µM (active) |  |  |  |  | 13.3 µM (active) | 16.8 µM (active) | inactive | inactive | inactive | inactive | inactive |  |  | 
O=CNc1ccccc1 | inactive | inactive | inactive | inactive |  | inactive |  | inactive | inactive | inactive | inactive | inactive | inactive | inactive | inactive |  |  | 
CC(=O)OCCc1ccccc1 | inactive | inactive | inactive | inactive | inactive | inactive | inactive | inactive | inactive | inactive | inactive | inactive | inactive | inactive | inactive | inactive | inactive | 
CC(C)(C)C1CCCCC1O (stereo not drawn) | inactive | inactive | inactive | inactive | inactive | inactive |  | inactive | inactive | inactive | inactive | inactive | inactive |  |  | inactive | inactive | 
CC(=O)O[C@H]1C[C@@H]2CC[C@@H]3[C@H](CC[C@@]4(C)[C@H]3C[C@H]([N+]3(C)CCCCC3)[C@@H]4OC(C)=O)[C@@]2(C)C[C@@H]1N1CCCCC1 | inactive | inactive | inactive |  | inactive | inactive | inactive | inactive | inactive | inactive | inactive | inactive | inactive | inactive | inactive | inactive | inactive | 
O=C(c1ccccc1)c1ccc2n1CCC2C(=O)O (stereo not drawn) | inactive | inactive | inactive | inactive |  | inactive | inactive | inactive | inactive |  | inactive | inactive |  |  |  |  |  | 
N#CCCNCCC#N | inactive | inactive | inactive | inactive | inactive | inactive | inactive | inactive | inactive | inactive | inactive | inactive | inactive | inactive | inactive |  |  | 
O=S1(=O)N=C(O)c2ccccc21 | inactive | inactive | inactive | inactive |  | inactive | inactive | inactive | inactive | inactive | inactive | inactive | inactive | inactive | inactive |  | inactive | 
COc1ccc([C@@H]2Sc3ccccc3N(CCN(C)C)C(=O)[C@@H]2OC(C)=O)cc1 | inactive | inactive | 15 µM (active) | 21.1 µM (active) |  | inactive | inactive | inactive | 21.1 µM (active) |  | inactive | inactive | inactive |  |  | inactive | inactive | 
CC(C(=O)O)c1ccc(C(=O)c2ccccc2)s1 (stereo not drawn) | inactive | inactive | inactive | inactive |  | inactive | inactive | inactive | inactive | inactive | inactive | inactive |  | inactive | inactive |  |  | 
Cn1sccc1=O | 12.2 µM (active) and 3.06 µM (active) | inactive | inactive | inactive | inactive | inactive | inactive | inactive | inactive |  | inactive | inactive | inactive | inactive | inactive | inactive | inactive | 

— PubChem BioAssay (Tox21)
